Measured values published in the supplement of paper PMC13380429.

System: Vero E6 infected with SARS-CoV-2
Test: inhibition of SARS-CoV-2 cytopathic effect; higher = more antiviral protection, active = above 15
Settings: 48 h

Measured: inhibition of SARS-CoV-2 cytopathic effect

CC(=O)[C@H]1CC[C@H]2[C@@H]3CC=C4C[C@@H](O)CC[C@]4(C)[C@H]3CC[C@]12C [pregnenolone]
inactive: 1 nM -0.59% | 8.33 nM 3.91% | 100 nM -5.44% | 833.33 nM -1.71% | 10000 nM -3.04%

CN1CCN(CCc2ccc(Cl)c(Cl)c2)CC1
inactive: 1 nM 0.05% | 8.33 nM 3.18% | 100 nM -0.38% | 833.33 nM 0.92% | 10000 nM -1.14%

C=C1/C(=C\C=C2/CCC[C@]3(C)[C@@H]([C@H](C)CCCC(C)C)CC[C@@H]23)C[C@@H](O)C[C@@H]1O [alfacalcidol]
inactive: 1 nM 2.5% | 8.33 nM -0.82% | 100 nM -1.14% | 833.33 nM 0.53% | 10000 nM -5.24%

Cn1cc(C(F)(F)F)nc1-c1ccc(OCC(O)CNCCOc2ccc(O)c(C(N)=O)c2)cc1 (stereo not given)
inactive: 1 nM -0.25% | 8.33 nM -0.6% | 100 nM 0.3% | 833.33 nM -1.37% | 10000 nM 1.34%

CC1(C)S[C@@H]2[C@H](NC(=O)[C@H](NC(=O)N3CCNC3=O)c3ccccc3)C(=O)N2[C@H]1C(=O)O [azlocillin]
inactive: 1 nM -1.64% | 8.33 nM -1.64% | 100 nM 1.05% | 833.33 nM -1.76% | 10000 nM -1.54%

CCCC(C)C1(CC)C(=O)NC(=S)NC1=O (stereo not given) [thiopental]
inactive: 1 nM -0.77% | 8.33 nM 0.01% | 100 nM 0.2% | 833.33 nM 1.29% | 10000 nM 0.45%

CC(C)[C@@H](C)/C=C/[C@@H](C)[C@H]1CC[C@H]2C3=CC=C4C[C@@H](O)CC[C@]4(C)[C@H]3CC[C@]12C [ergosterol]
inactive: 1 nM -3.22% | 8.33 nM 1.48% | 100 nM 0.86% | 833.33 nM 2.74% | 10000 nM 2.85%
